Where “and” joins values, the source holds several entries; their conditions need not be identical. Equal values may be shown once. Compounds without any hit were thinned out: in the full panel of roughly 79,000, 15% have a hit. Unmarked numbers belong to inactive results. Calls of active or inactive are those of the source. No stated cut-off is given here; in the data, active means growth inhibition above about 70%; inactive means the rest.

Assay [1] is described as follows: NCI Yeast Anticancer Drug Screen. Data for the rad50 strain (AID 155).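 Further: 0% = growth of vehicle-only cultures of the same strain.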 The note with it: S. cerevisiae rad50 strain growth inhibition, active compounds read high; at 50.0 µM unless noted. The procedure, abridged: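 A DNA repair-deficient yeast mutant serves as the test organism; compound-induced growth inhibition is calculated against vehicle-treated cells.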
The nature of assay [2]: NCI Yeast Anticancer Drug Screen. Data for the mec2-1 strain (AID 157). The note with it: S. cerevisiae mec2-1 strain, active compounds read high; at 50.0 µM unless noted. Put shortly: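 Test agents were screened against the mec2-1 yeast strain, with defined DNA repair or cell cycle alteration. Growth was scored as inhibition against vehicle-only controls.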
The nature of assay [3]: NCI Yeast Anticancer Drug Screen. Data for the sgs1 mgt1 strain (AID 161).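 Further: 0% = growth of cultures given vehicle only.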 The note with it: S. cerevisiae sgs1 mgt1 strain, active compounds read high; at 50.0 µM unless noted. The procedure, abridged:
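Read-out: growth inhibition vs vehicle controls. Cells: mutant yeast strain deficient in DNA damage repair.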

The nature of assay [4]: NCI Yeast Anticancer Drug Screen. Data for the cln2 rad14 strain (AID 165).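 Further: 0% = growth equal to vehicle treated cultures.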 The note with it: S. cerevisiae cln2 rad14 strain, active compounds read high; at 50.0 µM unless noted. The procedure, abridged: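 Growth of compound-exposed yeast (cln2 rad14 genotype) measured and expressed as inhibition relative to vehicle.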
Assay [5] in a line: NCI Yeast Anticancer Drug Screen. Data for the bub3 strain (AID 167). The note with it: S. cerevisiae bub3 mutant strain, active compounds read high; at 50.0 µM unless noted. The procedure, abridged:
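Inhibition values come from growth of compound-treated mutant yeast normalised to vehicle-treated controls.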

The nature of assay [6]: NCI Yeast Anticancer Drug Screen. Data for the mlh1 rad18 strain (AID 175). The note with it: S. cerevisiae mlh1 rad18 strain growth inhibition, active compounds read high; at 50.0 µM unless noted. The procedure, abridged: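 In this whole-cell yeast screen, a strain with altered DNA damage repair is challenged with compound, and its growth is measured against matched vehicle-treated controls.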

With `CC(C)(C)OC(=O)CC(NC(=O)OC(C)(C)C)C(=O)NC(C(=O)O)C(O)c1ccccc1` (stereo not given), the growth inhibition in assay [1] is -19.4%; in assay [2], -24.9%; in assay [3], -15.3%; in assay [4], -22.9%; in assay [5], -9.45%; in assay [6] it was -28.6%.
For the compound `COc1ccccc1OC(=O)c1ccccc1`, the growth inhibition in assay [1] is -27.4%; in assay [2], 7.4%; in assay [3] it was -22.8%; in assay [4], -9.1%; in assay [5], 11.5%; in assay [6], -5.35%.
`CCCCC(NC(=O)c1ccc2ccccc2n1)C(=O)O` (stereo not given): the growth inhibition in assay [1] is -0.35%; in assay [2], 9%; in assay [3], 1.5%; in assay [4] it was 7.35%; in assay [5] it was -8.7%; in assay [6] it was 20.2%.
As to `OC(CN1CCCC2CCCCC21)c1cc2c(c3ccccc13)CCCC2` (stereo not given), the growth inhibition in assay [1] is 98.2% (active); in assay [2], 96.7% (active); in assay [3], 99.5% (active); in assay [4] it was 93.7% (active); in assay [5] it was 98.5% (active); in assay [6], 99.5% (active).
For the compound `CSc1c(C)n2c3c(cccc13)CCC2`, the growth inhibition was -9.7% in assay [1]; -6.6% in assay [2]; -3.8% in assay [3]; -36.7% in assay [4]; 1.35% in assay [5]; 3.3% in assay [6].
In the case of `Cc1cc(Cl)ccc1NC(=O)CC/C(CC(=O)C(C)C)=N\NC(=O)C[n+]1ccccc1`, the growth inhibition in assay [1] is -43.9%; in assay [2], 3.45%; in assay [3], -20.4%; in assay [4] it was -15.2%; in assay [5], -30.6%; in assay [6] it was -32.8%.
As for `O=C(Cc1ccccc1)NCCCN(CCCCN(CCCNC(=O)Cc1ccccc1)C(=O)OCc1ccccc1)C(=O)OCc1ccccc1`, the growth inhibition was -11.9% in assay [1]; -11.6% in assay [2]; -2.7% in assay [3]; -7.4% in assay [4]; -0.85% in assay [5]; -27.6% in assay [6].
Take `Nc1nc(CC2(O)CCCCC2)cc(-c2ccccc2)n1`: the growth inhibition in assay [1] was 49%; in assay [2], 29.6%; in assay [3] it was 21.1%; in assay [4] it was 55.2%; in assay [5], 45.5%; in assay [6], 44.8%.
With `CC(C)(C)c1cc2c(O)c3cccc4c(=O)c5cccc6c5-c(c34)c2c(c1)c6=O`, the growth inhibition is 33.9% in assay [1]; 15.1% in assay [2]; -26.8% in assay [3]; 7.2% in assay [4]; 4.8% in assay [5]; -11.2% in assay [6].
For the compound `CC(=O)c1cc([N+](=O)[O-])ccc1OCC(=O)O`, the growth inhibition is 5.95% in assay [1]; 4.85% in assay [2]; 3.75% in assay [3]; 1.85% in assay [4]; 9.85% in assay [5]; 9.6% in assay [6].
`O=C(c1cccs1)N(C(=S)N1CCN(c2ccccc2)CC1)C1CCCCC1`: the growth inhibition was -0.45% in assay [1]; -5.9% in assay [2]; -8% in assay [3]; 13.4% in assay [4]; -26.8% in assay [5]; -10.4% in assay [6].
Regarding `OCCN1CCCCCCC1`, the growth inhibition in assay [1] is -2% and 0.2%; in assay [2] it was -6.15% and -3.8%; in assay [3] it was -4.6% and 0.65%; in assay [4], -0.45% and 5.6%; in assay [5], -6.3% and 10.1%; in assay [6], -7.5% and -0.3%.
Take `CNC(=O)OCc1c(COC(=O)NC)c(C)n(-c2ccc(Cl)cc2)c1C`: the growth inhibition in assay [1] was 38.8%; in assay [2], 40.4%; in assay [3], 83.2% (active); in assay [4], 24.6%; in assay [5] it was 84.5% (active); in assay [6] it was 91.3% (active).
With `COc1ccc(N=C=Nc2ccc(OC)cc2)cc1`, the growth inhibition in assay [1] is -1.45%; in assay [2], -15%; in assay [3], 4.15%; in assay [4], 9.6%; in assay [5], -10.2%; in assay [6], -13.6%.
On to `COc1cc(CNc2ccccc2)ccc1O`, for which the growth inhibition in assay [1] is -15.2%; in assay [2] it was 6.1%; in assay [3], -16.9%; in assay [4] it was -8.1%; in assay [5], 10.9%; in assay [6], -8.4%.
On to `CCOc1cccc(OCC)c1`, for which the growth inhibition in assay [1] is 23.1%; in assay [2] it was 27.1%; in assay [3] it was -7.4%; in assay [4], -2.05%; in assay [5], 1.4%; in assay [6], 13.9%.
With `Nc1ncnc2c1ncn2C1OC(C(O)CO)C(O)C1O` (stereo not given), the growth inhibition is -0.65% and -17.4% in assay [1]; -1.4% and -71.8% in assay [2]; -4.2% and -6.85% in assay [3]; -81.3% and 10.2% in assay [4]; 1.15% and 16.4% in assay [5]; -16.1% and -31.6% in assay [6].
As to `Cc1cc(C)c(F)c(C)c1F`, the growth inhibition in assay [1] was -7.95%; in assay [2] it was -4.6%; in assay [3] it was -5.45%; in assay [4], -15.8%; in assay [5], 5.9%; in assay [6] it was -2.3%.
As for `CC(=O)CC(C)(C)c1cc(-c2ccccc2)on1`, the growth inhibition was 20.8% in assay [1]; 5.4% in assay [2]; -6.25% in assay [3]; -61.6% in assay [4]; 19.4% in assay [5]; 12.8% in assay [6].
In the case of `Nc1ccccc1NC(=O)C(F)(F)C(F)(F)C(F)(F)C(=O)Nc1ccccc1N`, the growth inhibition was 3.15% in assay [1]; -6.25% in assay [2]; -14.6% in assay [3]; -12.3% in assay [4]; 28.6% in assay [5]; -16.6% in assay [6].
